An excerpt weighted towards active compounds, which were near 3.7% of everything screened.
GLP1R ag: qHTS of GLP-1 Receptor Agonists; HEK293 GLP-1R CRE-luciferase, luminescence, 4-6 h; cells express a hypersensitive GLP-1R form; Potency, µM (titrated, usually from 45.6 µM), inactives show top-dose activation, most hits filed as activators; actives 0.007% (n = 380,000); AID 624172, 2012; also: % of control where 0% means no effect
Target sequence (P43220 whole entry, looked up): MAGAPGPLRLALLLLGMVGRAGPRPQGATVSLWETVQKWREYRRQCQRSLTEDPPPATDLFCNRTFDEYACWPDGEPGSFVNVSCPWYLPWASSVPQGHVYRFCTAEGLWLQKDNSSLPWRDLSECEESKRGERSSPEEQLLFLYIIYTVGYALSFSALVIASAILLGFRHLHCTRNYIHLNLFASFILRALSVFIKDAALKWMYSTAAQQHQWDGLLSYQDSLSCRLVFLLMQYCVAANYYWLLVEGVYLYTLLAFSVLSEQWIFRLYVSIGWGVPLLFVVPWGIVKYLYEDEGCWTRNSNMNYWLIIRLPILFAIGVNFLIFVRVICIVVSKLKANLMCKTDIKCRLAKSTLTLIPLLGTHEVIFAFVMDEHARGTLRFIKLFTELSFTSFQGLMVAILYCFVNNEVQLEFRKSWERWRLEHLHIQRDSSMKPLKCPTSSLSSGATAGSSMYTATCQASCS
TGFb inhibitor: qHTS for Inhibitors of TGF-b. HepG2 CAGA-GFP TGF-b/SMAD3 reporter, GFP fluorescence, 18 h; TGF-beta stimulated, 500 pg/mL final. Potency, µM (top dose mostly 46.1 µM), for inactives: top-dose activity, negative = inhibition, actives largely listed as inhibitors. actives 1.2% (n = 410,000); also: % is scaled to controls: 0 for no effect and ±100 for the full control effect; nearly all actives have a fitted effect of over 65% in size
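HEPG2 CAGA-GFP reporter cells (1000/well, DMEM with 1% FBS) received compounds, then recombinant TGF-beta at 500 pg/mL final for 18 hours at 37 degrees C. Per-cell GFP summed per well was normalised to unstimulated and stimulated DMSO controls before curve fitting.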
ATXN2 expr inh: Primary qHTS for Inhibitors of ATXN expression. Potency, µM (series often up to 57 µM), for the others: at the highest dose activity change, negative = inhibition, usual class: inhibitors. HEK-293 ATXN2-luciferase reporter, luminescence, 24 h. actives 0.72% (n = 360,000); also: % is scaled to controls: 0 for no effect and ±100 for the full control effect; nearly all actives have a fitted effect of over 55% in size
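qHTS (up to 57 uM final) was run with 24 h compound exposure of reporter cells at 37 °C. Each well was multiplexed: SteadyGlo luminescence measured ATXN2-luciferase expression after a fluorogenic Gly-Phe-AFC viability readout (25 uM final).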
GLP1R inv ag: qHTS of GLP-1 Receptor Inverse Agonists (Inhibition Mode) | HEK293 GLP-1R CRE-luciferase, luminescence, 24 h; GLP-1R form is constitutively active | AID 624417, 2012 | actives 1.6% (n = 410,000) | Potency, µM (top dose mostly 38.3 µM), for inactives: at the highest dose activity change, negative = inhibition, usual class: inhibitors; also: % is scaled to controls: 0 for no effect and ±100 for the full control effect; nearly all actives have a fitted effect of over 55% in size
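HEK293 cells stably co-expressing a cAMP-responsive luciferase reporter and constitutively active GLP-1R were seeded, incubated 12 h, then exposed to compounds for 24 h at 37 C. Luminescence was read 12 min after detection reagent; inverse agonists lower signal.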
ATXN viability: Viability Counterscreen for Primary qHTS for Inhibitors of ATXN expression; S2 cells (HEK-293 line with an ATXN2-luciferase reporter) viability, CellTiter-Fluor protease fluorescence, 24 h; Potency, µM (doses to about 56.7 µM), actives largely listed as cytotoxic; actives 0.49% (n = 400,000); also: nearly all actives have a fitted effect of over 40% in size
HepG2 tox: qHTS for Inhibitors of TGF-b: Cytotox Counterscreen; HepG2 CAGA-GFP viability, ATP luminescence, 18 h; Potency, µM (titrated, usually from 46.1 µM), without a hit: at the top dose activity change, negative = cytotoxicity, most hits filed as cytotoxic; actives 0.76% (n = 410,000)
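CellTiter-Glo luminescence gave cytotoxicity after 18 hours at 37 degrees C. The cells were HepG2 CAGA-GFP in 1% FBS DMEM, stimulated with 500 pg/mL TGF-beta after compound addition. %Activity was normalised to no-cell wells (complete cell-killing) and DMSO (no toxicity), and curves were fitted and classified.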
* marks the source's active call; other numbers are inactive results; i = inactive; ? = inconclusive; nt = not tested or not shown; [ ] = another dose, or the depositor's remark. Calls follow the shape of the dose curve; as a rule, active = well fitted curve in the direction sought with a large enough effect; inconclusive = small, poorly fitted or top-dose-only effect, or another doubt; inactive = no such curve, though single readings can be large; an effect the other way counts as inactive or inconclusive. Potency is read from the fitted curve at half-maximal effect.

SMILES | GLP1R ag | TGFb inhibitor | ATXN2 expr inh | GLP1R inv ag | ATXN viability | HepG2 tox
CCC12C(=O)C(CC)(C(c3ccccc3)=C1c1ccccc1)[C@@H]1C(=O)N(c3ccccc3)C(=O)C12 (stereo partly drawn) | 4% | 6% | -32% | 3.2µM* | i | 12%
COc1ccc(-c2n[nH]c(C)c2-c2cnn(-c3ccccc3)c2)c(O)c1C | -18% | 13µM* | ? | ? | i | -104%
O=C(NCC(c1ccco1)N1CCCCC1)C(c1ccccc1)c1ccccc1 (stereo not drawn) | 5% | 0% | -2% | 11µM* | i | -23%
C=CCc1ccccc1OCC(=O)N/N=C/c1ccc(OC(C)=O)cc1OC(C)=O | 0% | 2% | 22µM* | ? | i | -3%
CC1(C)CC(=O)c2cc(-c3nc(-c4ccc(F)cc4)cs3)c(=O)[nH]c2C1 | nt | 1% | 14% | 6% | i | -28%
O=C(OCC(COC(=O)c1cccnc1)(COC(=O)c1cccnc1)COC(=O)c1cccnc1)c1cccnc1 | 1% | nt | -5% | nt | i | nt
CN(C)c1ccc(C=c2c3cc([N+](=O)[O-])ccc3n3c2cc(-c2ccccc2)[n+]3C)cc1 | -4% | ? | 28µM* | ? | nt | -73%
Cc1ccc(C(=O)Nc2cccc(-c3nc(CNC(=O)C4CCCCC4)c(C)o3)c2)s1 | nt | nt | nt | nt | i | nt
O=C(CCCn1c(=O)c2sccc2n(Cc2c(F)cccc2Cl)c1=O)NCc1ccccc1 | nt | 8% | 9% | 9% | i | 9%
C[C@H](CO)N1C[C@H](C)[C@H](CN(C)C(=O)Nc2ccc(F)cc2)OCc2ccccc2-c2c(n(C)c3ccccc23)C1=O | -1% | ? | -4% | 10µM* | ? | -13%
COc1ccc2c(c1)[C@H]1[C@H](CO2)[C@H](c2ccccc2)[C@]2(C)C(=O)Nc3ccc(Br)cc3C(=O)N12 | -5% | 4% | 2% | 5.6µM* | i | 17%
Cc1cccc(N=Nc2ccc(O)c3ncccc23)c1 | -6% | ? | -28% | 9% | 10µM* | -10%
CN1CCN(CCNC(=O)c2cnn(-c3cccc(Cl)c3)c2C2CCN(C(=O)OC(C)(C)C)CC2)CC1 | nt | 2% | nt | 1% | nt | -36%
Cc1cccc(N2C(=O)CCSC23C(=O)N(Cc2ccc(F)cc2)c2ccccc23)c1 (stereo not drawn) | nt | ? | nt | ? | nt | 18µM*
CCOC(=O)CN[C@@H](C(=O)N1CC[C@H]1C(=O)NCc1ccc(/C(N)=N/O)cc1)C1CCCCC1 | -1% | nt | nt | nt | i | nt
O=C(CN(C(=O)c1ccccc1Cl)C1CCCCC1)Nc1ccc(Cl)c([N+](=O)[O-])c1 | -14% | ? | ? | 4µM* | nt | -9%
Cc1cccc(C)c1NC(=S)Nc1ccc(F)cc1 | 4% | 4% | -19% | -18%[7.66 µM] | ? | -3%
COc1cccc(C(=O)N2CCc3c([nH]c4ccccc34)C2c2ccc(SC)cc2)c1 (stereo not drawn) | nt | -10% | nt | 7.9µM* | nt | -24%
COc1ccc(NC(=O)C2(C)CCN2CCc2ccccc2)cc1OC (stereo not drawn) | 19% | -18% | -9% | -3% | i | -20%
CCOC(=O)N1CCN(/[N+]([O-])=N/Oc2ccc(C(F)(F)F)cc2[N+](=O)[O-])CC1 | nt | -22% | nt | nt | nt | -21%
C[C@@H]1C(=O)O[C@@H]1[C@@H](C)CO[Si](c1ccccc1)(c1ccccc1)C(C)(C)C | nt | 0% | nt | nt | nt | 6%
C=CCc1cccc(CNc2nc3ccccc3n2CC)c1O | 9% | -12% | -8% | 5µM* | i | -40%
O=C(Cc1ccc(OCCCCc2ccccc2)cc1)NO | nt | 4% | nt | nt | nt | -18%
Cc1ccc2c(c1)c1c(n2CC(O)Cn2nc(C)c(Br)c2C)CCCC1 (stereo not drawn) | -17% | ? | -23% | ? | i | 20µM*
Cc1cccc(NC(=O)c2cc(S(=O)(=O)c3ccccc3)ccc2Cl)c1 | -20% | ? | -10% | 8.9µM* | i | 5%
SMILES | GLP1R ag | TGFb inhibitor | ATXN2 expr inh | GLP1R inv ag | ATXN viability | HepG2 tox
CCN(CC)c1ccc(CNc2nc3ccccc3n2CCN2CCCCC2)cc1 | 16% | ? | ? | ? | ? | -15%
O=c1c2ccccc2sn1-c1nccs1 | -2% | -21% | -4%[11.3 µM] | 8% | ? | -7%
CC[n+]1c(/C=C/c2ccc(OC)c(OC)c2)ccc2ccccc21 | -2% | 26% | nt | 0% | i | 1%
COc1cccc(-c2cn3nc4c(nc3n2)CCCC4)c1 | -34% | -7% | ? | 2.5µM* | i | -71%
CCNc1nc(N)nc(Oc2ccc(OCC(=O)OC)nn2)n1 | nt | 1% | nt | 13% | nt | -1%
COc1ccc(-c2cc(C(F)(F)F)nc(SCCC(=O)Nc3ccc(OC)c(OC)c3)n2)cc1 | 2% | 0% | -8% | -8% | i | -50%
Cc1ccc(NS(=O)(=O)c2ccc(-c3cnc(C4CC4)o3)cc2)c(C)c1 | 35% | 13µM* | nt | ? | ? | -68%
Nc1ncnc2c1ncn2C1O[C@H](CO)[C@@H](O)[C@@H]1O (stereo partly drawn) | 12% | 3% | -8% | 0% | i | 26%
CCOC(=O)c1ccc(N2C(=O)c3n[nH]c(C)c3C2c2ccc(OCC)cc2)cc1 (stereo not drawn) | -4% | 11µM* | ? | ? | ? | -117%
O=C1/C(=C\c2cc(Cl)c(O)c(Cl)c2)SC(=S)N1Cc1ccccc1 | 15% | 238% | ? | ? | i | 11µM*
COCCNc1nc(NCc2cccc(OC)c2OC)c2sccc2n1 | -1% | -8% | ? | ? | i | -22%
Cc1ccc2cccc(N=Cc3c(C)[nH]n(-c4ccccc4)c3=O)c2n1 | 20% | ? | 28µM* | 5.6µM* | i | -55%
COC(=O)c1ccc2nc(Nc3nc4ccc(F)cc4s3)sc2c1 | -16% | 18µM* | ? | -82% | i | -35%
O=C1C2C(c3ccccc3)CC=CC2[C@H](c2ccc(C(F)(F)F)cc2)N1Cc1ccccc1 (stereo partly drawn) | 1% | ? | ? | ? | nt | -33%
CC(C)N(CC#CCC(O)(c1ccccc1)C1CCCC1)CCO (stereo not drawn) | -3% | 1% | 6% | ? | i | 1%
O=C1CCC[C@@H]2CC(Nc3ccccc3)C[C@@H]3CCN1[C@H]23 (stereo partly drawn) | nt | -15% | nt | nt | nt | 9%
CC(C)C[C@H](NC(=O)CNC(=O)[C@H](Cc1ccc(O)cc1)NC(=O)[C@H](CO)NC(=O)[C@H](Cc1c[nH]c2ccccc12)NC(=O)[C@H](Cc1cnc[nH]1)NC(=O)[C@@H]1CCC(=O)N1)C(=O)N[C@@H](CCCN=C(N)N)C(=O)N1CCC[C@H]1C(=O)NCC(N)=O (stereo in doubt) | nt | nt | -5% | nt | i | nt
COC(=O)c1c(NC(=O)Cc2ccccc2)sc2c1CCN(C(C)C)C2 | 11% | 4% | -28% | 3% | ? | 0%
Cc1ccccc1OCC(=O)NCC(=O)OCC(=O)c1ccc2c(c1)CCCC2 | nt | 16% | nt | nt | nt | 22%
Cc1cc(C)c2c(N)c(C(=O)Nc3ncc(C)s3)sc2n1 | -27% | 0% | 2.5µM* | 1.3µM* | i | -53%

Screening data as filed in PubChem.
